Source: PubChem BioAssay (NCATS)
Inconclusive results are not listed. Activity calls are given as the source filed them. The call rests on the fitted dose curve; in most records, active means well fitted curve in the direction sought with a large enough effect; inconclusive means small, poorly fitted or top-dose-only effect, or another doubt; inactive means no such curve, though single readings can be large; an effect the other way counts as inactive or inconclusive.

Assays:
[1] = Cell Viability - LYMP2-004 (AID 966); further: nearly all actives have a fitted effect of over 65% in size
Summary of the method: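 Luminescent ATP read-out (CellTiter-Glo, 30 min RT) after 24 hr compound exposure at 37 C; 2500 lymphoblastoid cells/well, complete medium. Decrease in ATP = cytotoxicity; AC50 from standard Hill model.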

[2] = Cell Viability - LYMP2-005 (AID 967); further: series mostly up to about 92 µM
Summary of the method: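 Acute cytotoxicity is scored as a concentration-dependent drop in intracellular ATP in human lymphoblastoid LYMP2-005 cells after 24 h compound treatment. ATP is quantified by luciferase luminescence, and AC50 is derived by Hill-equation modelling.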

[3] = Cell Viability - LYMP2-009 (AID 968); further: series mostly up to about 92 µM; nearly all actives have a fitted effect of over 55% in size
[4] = Cell Viability - LYMP2-011 (AID 969); further: nearly all actives have a fitted effect of over 60% in size
Summary of the method: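 Luminescent ATP read-out (CellTiter-Glo, 30 min RT) after 24 hr compound exposure at 37 C in human lymphoblastoid cells, 2500 cells/well. Decreasing ATP indicates cytotoxicity; AC50 from standard Hill fit.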

[5] = Cell Viability - LYMP2-013 (AID 970); further: series mostly up to about 92 µM; nearly all actives have a fitted effect of over 55% in size
Description: NIH Chemical Genomics Center [NCGC]
NIH Molecular Libraries Screening Centers Network [MLSCN]
National Institutes of Environmental Health Sciences [NIEHS]
National Toxicology Program [NTP]
We have developed a 1536-well cell-based assay for quantitative high throughput screening (qHTS) against a number of cell lines to determine in vitro cytotoxicity of small molecules. This particular assay uses a human lymphoblastoid cell line (LYMP2-013) purchased from Coriell Institute for Medical Research.
NCGC Assay Protocol Summary:
The CellTiter-Glo luminescent cell viability assay (Promega) is a homogeneous method to measure the number of viable cells in culture. The end point readout of this assay is based on quantitation of intracellular ATP, an indicator of metabolic activity, using the luciferase reaction. Luciferase catalyzes the oxidation of beetle Luciferin to oxyluciferin and light in the presence of ATP. The luminescent signal is proportional to amount of ATP present.
Using the CellTiter-Glo luminescent cell viability assay, the amount of cellular ATP was measured in the lymphoblastoid cell line with complete culture medium following compound treatment for 24 hours. The assay was performed in opaque white Kalypsys 1536-well plates. In the screen, tetraoctylammonium bromide was used as positive control. Library compounds were measured for their ability to cause acute toxicity in the cell line, as reflected by a decrease in intracellular ATP levels, in a concentration-dependent manner. […] AC50 values were determined from concentration-response data modeled with the standard Hill equation.
qHTS protocol for CellTiter Glo lymphoblastoid cellular assay
[Step] [Parameter] [Value] [Description]
1. Reagent; 5 uL; 2500 lymphoblastoid cells/well
2. Time; 5 hr; 37 C incubation
4. Controls; 23 nL; Tetraoctylammonium bromide 6.4pM to 92 uM
5. Time; 24 hr; 37 C incubation
6. Reagent; 5 uL; CellTiter Glo reagent
7. Time; 30 min; Room Temperature
8. Detection; Luminescence; Viewlux plate reader
Keywords: cell viability, cytotoxicity, lymphoblastoid cell line, luminescence, NTPHTS, NTPHTS_NCGC, NIEHS, DSSTox, MLSMR, MLSCN, NIH Roadmap, qHTS, NCGC

[6] = Cell Viability - LYMP2-015 (AID 971); further: nearly all actives have a fitted effect of over 55% in size
Summary of the method: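 qHTS cytotoxicity: 2500 cells/well, 5 hr 37 C, compound 24 hr 37 C, CellTiter-Glo 30 min RT, luminescence. Loss of ATP = toxicity; AC50 via standard Hill fit.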

[7] = Cell Viability - LYMP2-017 (AID 972);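 further: series mostly up to about 92 µM; cells exposed to compound for 24 hours at 37 °C; nearly all actives have a fitted effect of over 55% in size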
Summary of the method: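 Luminescent ATP read-out (CellTiter-Glo, 30 min RT) reports viable cell number. Cells: human lymphoblastoid line, 2500 per well, 5 hr preincubation, 24 hr compound exposure at 37 C. AC50 is derived from qHTS concentration-response data using the standard Hill model.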

[8] = Cell Viability - LYMP2-019 (AID 973); further: nearly all actives have a fitted effect of over 55% in size
Summary of the method: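 qHTS, 1536-well; 2500 cells/well; 5 hr pre-incubation, 24 hr compound exposure, 37 C; CellTiter-Glo added, 30 min RT; luminescence read; AC50 via standard Hill equation.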

[9] = Cell Viability - LYMP2-021 (AID 974)
Summary of the method: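 ATP luminescence (CellTiter-Glo, 30 min RT) after 24 h compound exposure at 37 C; 2500 human lymphoblastoid cells/well, 5 h settle beforehand. Cytotoxicity = concentration-dependent ATP drop, AC50 by Hill fit.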

[10] = Cell Viability - LYMP2-023 (AID 975)
Summary of the method: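 CellTiter-Glo luminescence after 30 min at room temperature; decrease in intracellular ATP reflects toxicity. Cells: human lymphoblastoid line, 2500/well, 24 hr compound exposure at 37 C. AC50 fitted to standard Hill equation from concentration-response.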

Measured: outcome

COC(C)=O
inactive: all assays above

CCCCCCCCCC(=O)O
inactive: all assays above

C=Cc1ccccc1
not listed: [2]
inactive: all other assays above

O=C(O)CC(O)(CC(=O)O)C(=O)O
inactive: [1] | [2] | [3] | [4] | [7] | [10]

CN(C)Cc1ccccc1
inactive: all assays above
